Experimental findings from ChEMBL document CHEMBL3988442, “University of Dundee, Small-Polar-MMV Screening Library” (2021) are described below.

The target in one assay is T1, Aspartate--tRNA(Asp/Asn) ligase (Mycobacterium tuberculosis (strain ATCC 25618 / H37Rv)) (UniProt P9WFW3). Note: in the data most compounds retested in dose-response had high values.
T1 sequence (whole entry): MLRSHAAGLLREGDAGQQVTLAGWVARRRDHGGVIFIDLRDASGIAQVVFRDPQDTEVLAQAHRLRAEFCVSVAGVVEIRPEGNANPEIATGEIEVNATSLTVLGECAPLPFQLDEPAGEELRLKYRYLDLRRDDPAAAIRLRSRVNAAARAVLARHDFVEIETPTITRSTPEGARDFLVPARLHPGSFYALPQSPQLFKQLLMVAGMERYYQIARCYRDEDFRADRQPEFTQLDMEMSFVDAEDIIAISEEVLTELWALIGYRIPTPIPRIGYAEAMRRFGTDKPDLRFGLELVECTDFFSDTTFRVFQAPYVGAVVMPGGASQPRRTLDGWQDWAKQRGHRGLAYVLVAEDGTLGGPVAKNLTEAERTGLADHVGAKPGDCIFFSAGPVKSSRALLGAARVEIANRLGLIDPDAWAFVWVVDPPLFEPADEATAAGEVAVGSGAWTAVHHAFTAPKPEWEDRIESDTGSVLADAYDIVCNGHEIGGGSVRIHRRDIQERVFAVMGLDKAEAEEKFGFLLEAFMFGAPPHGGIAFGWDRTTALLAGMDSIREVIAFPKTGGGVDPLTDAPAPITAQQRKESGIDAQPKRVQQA
As to the kind of experiment: Assay for Asp RNA synthetase-1 from Mycobacterium tuberculosis. It counts as functional. Further details: scale not given: direction of the effect not stated beside the values. As to conditions: 30 µM.
With `CCN(C(c1cccnc1)c1ccc2c(c1)CCO2)S(C)(=O)=O` (stereo not given), the Percent Effect is -3.44%.

With `O=C(c1ccco1)N1CCC2(CCOC2)C1` (stereo not given), the Percent Effect was found to be 2.53%.

On to `Cc1csc(N2CCCN(C(=O)C(C)n3ccnc3)CC2)n1` (stereo not given), for which the Percent Effect came out at 1.2%.

In the case of `Cc1cc(C(=O)NCc2cccnc2OC(C)C)no1`, the Percent Effect is -2.27%.

Take `CCCS(=O)(=O)N1CCOCC2(CCN(c3ccccn3)C2)C1` (stereo not given): the Percent Effect is -2.85%.

For `CCn1ccnc1CN1CCC(CCC(=O)Nc2ccccc2Cl)CC1`, the Percent Effect was -0.673%.

`COc1ccccc1C(=O)N1CC(Cc2nccc3ccn(C)c23)C1`: the Percent Effect was -0.878%.

Regarding `CCn1cc(NC(=O)CCc2ccc3c(c2)OCCCO3)cn1`, the Percent Effect is -3.45%.

As for `O=C(Nc1ccc(F)cc1)N1C[C@H]2CC[C@@H]1CN(Cc1cccnc1)C2`, the Percent Effect was found to be 0.632%.

As for `Cn1cc(CN(Cc2ccccc2)CC(O)c2cccs2)cn1` (stereo not given), the Percent Effect was 0.353%.

Take `CO[C@@H]1CC[C@H]2[C@H]1OCCN2C(=O)C1=CCCC1`: the Percent Effect is 3.45%.

Regarding `CC(C)C(=O)N1CCN(C(=O)CCc2nnc(-c3ccccc3)o2)CC1`, the Percent Effect turned out to be 1.17%.

As for `CCc1nnc2n1CCN(Cc1csc(-c3ccsc3)n1)C2`, the Percent Effect is 1.89%.

As for `CC(C)C(=O)N1CCC2(CCCN(CCOc3ccccc3)C2)C1` (stereo not given), the Percent Effect was determined as 2.32%.

Take `CCOc1ccc(C#N)cc1NCC(=O)Nc1cc(C)no1`: the Percent Effect is -5.54%.

`Cc1cnc(C(=O)N2C[C@@H]3CN(CC4CCCC4)CCO[C@@H]3C2)cn1`: the Percent Effect was -4.04%.

As to `N#Cc1cccnc1NCCNC(=O)N1CCCC(C(F)(F)F)C1` (stereo not given), the Percent Effect was -0.524%.

`Cc1noc(C)c1-c1cccc(CC2CCN(C(=O)CCC(=O)O)C2)n1` (stereo not given): the Percent Effect is -0.313%.

With `Cc1nc[nH]c1CN1CCN(C(=O)CCC(F)(F)F)[C@H]2CS(=O)(=O)C[C@H]21`, the Percent Effect was -2.31%.

For the compound `O=C(NCc1cccs1)C1CN(C(=O)c2cccs2)CC12CCOCC2` (stereo not given), the Percent Effect was 6.61%.

Consider `Nc1cc(N2CCCC2c2cnccn2)ncn1` (stereo not given), for which the Percent Effect was 6.36%.

On to `Clc1ccccc1-c1nc(CNCCn2cccn2)cs1`, for which the Percent Effect was -1.68%.

Regarding `Cc1nc(CN2C(=O)C[C@@H]3[C@@H]2CCN3C(=O)C2CCOCC2)cs1`, the Percent Effect is -2.3%.

With `O=C(NCCc1c[nH]cn1)c1ccc2c(c1)C(=O)N(C1CC1)C2=O`, the Percent Effect was -1.45%.

As for `Cc1occc1C(=O)N1CC[C@@H](N2CCOCC2)[C@@H]1Cc1ccccc1`, the Percent Effect was determined as 7.49%.

As for `Cc1ccsc1CN(C)Cc1nc2c(cnn2C)c(=O)[nH]1`, the Percent Effect was -2.46%.

As for `O=C([C@@H]1CC[C@@H]2[C@@H](CCN2Cc2cccc(F)c2)O1)N1CCCCO1`, the Percent Effect was found to be 0.291%.

Consider `CCn1cc(C(=O)NCc2csc(Br)c2)cn1`, for which the Percent Effect was -3.16%.

As for `Cn1nc(C(=O)N2CCCCC2c2nc3cc(F)ccc3[nH]2)ccc1=O` (stereo not given), the Percent Effect was -2.79%.

Regarding `Cc1ccc(C(=O)NCCCNS(C)(=O)=O)cc1-n1cccc1`, the Percent Effect is -0.21%.

`c1ccc(-n2ncc(CNC3CCc4ncnn4C3)n2)cc1` (stereo not given): the Percent Effect worked out at 1.39%.

Take `Cn1nnc2c1C(COCC1CC1)CN(C(=O)Cc1ccsc1)C2` (stereo not given): the Percent Effect is -2.73%.

For the compound `CCc1ccc(OCC(O)CN2CCN(S(C)(=O)=O)CC2)cc1` (stereo not given), the Percent Effect is -0.577%.

`CCc1nnc2n1CCN(C(=O)CN(C)Cc1ccccc1)C2`: the Percent Effect is -3.23%.

For the compound `CNC(=O)COc1ccc(CNCc2ccc(F)cc2F)cc1`, the Percent Effect amounted to 3.4%.

`O=C(NCC1CCOC1)c1cc(-c2cccc(Cl)c2)on1` (stereo not given): the Percent Effect is 1.64%.

With `CN1CCOC(CNCc2nc(-c3ccccc3)cs2)C1` (stereo not given), the Percent Effect is -7.57%.

As to `O=C(c1cc(F)ccc1F)C1CCN(C(=O)c2ccc(=O)[nH]n2)CC1`, the Percent Effect was determined as 0.519%.

Regarding `O=C(c1ccc(Cl)c(Cl)c1)N1CCCC(n2cncn2)C1` (stereo not given), the Percent Effect is -2.85%.

For the compound `O=C(c1cccnc1)N1C[C@@H]2CC[C@H](C1)N(Cc1cc(F)ccc1F)C2`, the Percent Effect came to 5.92%.

A further assay deals with Shiga toxin 2 (Escherichia coli O157:H7) (UniProt P09385+P09386). As to the kind of experiment: E. coli 0.157:H7 Shiga Toxin SOP - stx2 screening assay. Format: functional. As to conditions: 30 µM. Set-up: scale not given: direction of the effect not stated beside the values.
Turning to `CCN(C(c1cccnc1)c1ccc2c(c1)CCO2)S(C)(=O)=O` (stereo not given), the Percent Effect is -49.4%.

As for `O=C(c1ccco1)N1CCC2(CCOC2)C1` (stereo not given), the Percent Effect is -46.7%.

For the compound `Cc1csc(N2CCCN(C(=O)C(C)n3ccnc3)CC2)n1` (stereo not given), the Percent Effect was -6.32%.

In the case of `Cc1cc(C(=O)NCc2cccnc2OC(C)C)no1`, the Percent Effect was determined as 26.9%.

In the case of `CCCS(=O)(=O)N1CCOCC2(CCN(c3ccccn3)C2)C1` (stereo not given), the Percent Effect was -23.9%.

In the case of `CCn1ccnc1CN1CCC(CCC(=O)Nc2ccccc2Cl)CC1`, the Percent Effect is -30.9%.

On to `COc1ccccc1C(=O)N1CC(Cc2nccc3ccn(C)c23)C1`, for which the Percent Effect is -11.7%.

For `CCn1cc(NC(=O)CCc2ccc3c(c2)OCCCO3)cn1`, the Percent Effect is -47.1%.

On to `O=C(Nc1ccc(F)cc1)N1C[C@H]2CC[C@@H]1CN(Cc1cccnc1)C2`, for which the Percent Effect is -26.1%.

Regarding `Cn1cc(CN(Cc2ccccc2)CC(O)c2cccs2)cn1` (stereo not given), the Percent Effect came out at 9.88%.

For the compound `CO[C@@H]1CC[C@H]2[C@H]1OCCN2C(=O)C1=CCCC1`, the Percent Effect was -25.5%.

As for `CC(C)C(=O)N1CCN(C(=O)CCc2nnc(-c3ccccc3)o2)CC1`, the Percent Effect is -3.74%.

`CCc1nnc2n1CCN(Cc1csc(-c3ccsc3)n1)C2`: the Percent Effect is -7.29%.

On to `CC(C)C(=O)N1CCC2(CCCN(CCOc3ccccc3)C2)C1` (stereo not given), for which the Percent Effect was determined as 10.8%.

For the compound `CCOc1ccc(C#N)cc1NCC(=O)Nc1cc(C)no1`, the Percent Effect was -11.5%.

In the case of `Cc1cnc(C(=O)N2C[C@@H]3CN(CC4CCCC4)CCO[C@@H]3C2)cn1`, the Percent Effect was -21.5%.

For the compound `N#Cc1cccnc1NCCNC(=O)N1CCCC(C(F)(F)F)C1` (stereo not given), the Percent Effect was -17.9%.

`Cc1noc(C)c1-c1cccc(CC2CCN(C(=O)CCC(=O)O)C2)n1` (stereo not given): the Percent Effect is -17.7%.

On to `Cc1nc[nH]c1CN1CCN(C(=O)CCC(F)(F)F)[C@H]2CS(=O)(=O)C[C@H]21`, for which the Percent Effect came to 17.8%.

On to `O=C(NCc1cccs1)C1CN(C(=O)c2cccs2)CC12CCOCC2` (stereo not given), for which the Percent Effect was 5.39%.

Consider `Nc1cc(N2CCCC2c2cnccn2)ncn1` (stereo not given), for which the Percent Effect turned out to be 0.702%.

For `Clc1ccccc1-c1nc(CNCCn2cccn2)cs1`, the Percent Effect worked out at 15.3%.

With `Cc1nc(CN2C(=O)C[C@@H]3[C@@H]2CCN3C(=O)C2CCOCC2)cs1`, the Percent Effect was -52.6%.

As for `O=C(NCCc1c[nH]cn1)c1ccc2c(c1)C(=O)N(C1CC1)C2=O`, the Percent Effect is -47.1%.

Regarding `Cc1occc1C(=O)N1CC[C@@H](N2CCOCC2)[C@@H]1Cc1ccccc1`, the Percent Effect turned out to be 6.03%.

For `Cc1ccsc1CN(C)Cc1nc2c(cnn2C)c(=O)[nH]1`, the Percent Effect is -6.66%.

Regarding `O=C([C@@H]1CC[C@@H]2[C@@H](CCN2Cc2cccc(F)c2)O1)N1CCCCO1`, the Percent Effect was -15%.

As to `CCn1cc(C(=O)NCc2csc(Br)c2)cn1`, the Percent Effect was 6.72%.

Regarding `Cn1nc(C(=O)N2CCCCC2c2nc3cc(F)ccc3[nH]2)ccc1=O` (stereo not given), the Percent Effect was -1.06%.

Regarding `Cc1ccc(C(=O)NCCCNS(C)(=O)=O)cc1-n1cccc1`, the Percent Effect was -17.9%.

Take `c1ccc(-n2ncc(CNC3CCc4ncnn4C3)n2)cc1` (stereo not given): the Percent Effect was -16.9%.

For the compound `Cn1nnc2c1C(COCC1CC1)CN(C(=O)Cc1ccsc1)C2` (stereo not given), the Percent Effect was -6.94%.

For `CCc1ccc(OCC(O)CN2CCN(S(C)(=O)=O)CC2)cc1` (stereo not given), the Percent Effect came out at 22.4%.

In the case of `CCc1nnc2n1CCN(C(=O)CN(C)Cc1ccccc1)C2`, the Percent Effect was 15.9%.

`CNC(=O)COc1ccc(CNCc2ccc(F)cc2F)cc1`: the Percent Effect is -35.4%.

`O=C(NCC1CCOC1)c1cc(-c2cccc(Cl)c2)on1` (stereo not given): the Percent Effect is -6.35%.

On to `CN1CCOC(CNCc2nc(-c3ccccc3)cs2)C1` (stereo not given), for which the Percent Effect is -26%.

As for `O=C(c1cc(F)ccc1F)C1CCN(C(=O)c2ccc(=O)[nH]n2)CC1`, the Percent Effect came to 28.6%.

For `O=C(c1ccc(Cl)c(Cl)c1)N1CCCC(n2cncn2)C1` (stereo not given), the Percent Effect is 15.6%.

For `O=C(c1cccnc1)N1C[C@@H]2CC[C@H](C1)N(Cc1cc(F)ccc1F)C2`, the Percent Effect came out at 1.2%.
